Bioassay records as filed in PubChem BioAssay.
Chlamy TAG – inducers of triacylglycerol accumulation in Chlamydomonas reinhardtii algae. Chlamydomonas reinhardtii TAG, Nile Red fluorescence, 72 h. 44,000 compounds, 0.84% hits. AID 1159537. calls only at 10 µM (by protocol); call rule not given here;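 further: hits raise Nile Red signal meaning more stored TAG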
Of the large screens only hits and unclear results are named; the others gave an inactive call. The entries come from a sample that favours hits as a whole.

CN(C)CCNCC12CC3CC(CC(C3)C1)C2	none
CC1CCN(S(=O)(=O)c2ccc(Cl)c(C(=O)Nc3cccc([N+](=O)[O-])c3)c2)CC1	none
O=C(Nc1ccccc1)Nc1ccc(F)cc1	none
Cn1c(SCC(=O)c2ccc(Cl)cc2)nc2sc3c(c2c1=O)CCCC3	none
C=CCn1c(SCC)nnc1-c1ccc([N+](=O)[O-])cc1	none
OCC1CCCN(Cc2ccc3c(c2)Cc2ccccc2-3)C1 (configuration not stated)	none
Cc1ccc(C(=O)n2cnc3ccccc32)cc1[N+](=O)[O-]	none
CC(C)C(=O)Nc1ccc(NC(=O)c2ccccc2Br)cc1	none
Clc1cc(Br)ccc1OCCCCN1CCCC1	none
Cc1ccc(C)c(NC(=O)CN(c2ccc(Cl)c(Cl)c2)S(C)(=O)=O)c1	none
Cc1ccc(CN(c2ccc(C(=O)Nc3cc(Cl)ccc3C)cc2)S(C)(=O)=O)cc1	none
CC1CN(CC(O)COCc2ccc(Cl)cc2)CC(C)O1 (configuration not stated)	none
CC(C)c1ccc(CN2CCC(O)CC2)cc1	none
Cc1ccc(C(=O)NC(C)C2CC3CCC2C3)s1 (configuration not stated)	Chlamy TAG active
CC(CCc1ccc(O)cc1)NC1C2CC3CC(C2)CC1C3 (configuration not stated)	Chlamy TAG active
Cc1cccc(C)c1NC(=O)CC(=O)c1ccccc1	none
Cc1c(Cl)ccc(S(=O)(=O)NCCN2CCOCC2)c1Cl	none
COc1cc(Cl)c(S(=O)(=O)NCc2ccccc2)cc1Cl	none
O=C(CCN1CCOCC1)NC12CC3CC(CC(C3)C1)C2	none
CC(C)(C)c1ccc(OCC(O)CN2CCN(CCO)CC2)cc1 (configuration not stated)	Chlamy TAG active
CN1CCN(Cc2cccc(Oc3ccccc3)c2)CC1	Chlamy TAG active
O=C(CN1CCOCC1)NC12CC3CC(CC(C3)C1)C2	none
COc1ccc(NC(=O)CCC2CCCCC2)c([N+](=O)[O-])c1	Chlamy TAG active
OC(COc1ccc(Cl)cc1Cl)CN1CCN(Cc2ccccc2)CC1 (configuration not stated)	Chlamy TAG active
OC1CCN(Cc2cccc(Oc3ccccc3)c2)CC1	none
O=C(CCCc1ccccc1)NC1C2CC3CC(C2)CC1C3 (configuration not stated)	none
OCCN1CCN(C2CCCCCCC2)CC1	none
Brc1ccc(C2=CSC3=NCCN23)cc1	none
CC1(C)CC(NC(=O)Cc2ccccc2[N+](=O)[O-])CC(C)(C)N1	Chlamy TAG active
Cc1ccc(S(=O)(=O)N(CC(=O)NCC2CCCO2)c2cccc(C)c2C)cc1 (configuration not stated)	none
Cc1cc(Br)ccc1OCCOCCN1CCOCC1	Chlamy TAG active
Fc1ccc(CSc2nnnn2-c2ccccc2)cc1	none
CCc1cc(OCCNCc2ccco2)ccc1Cl	none
O=C(COc1ccc(Br)cc1)NC1CCCC1	none
Cc1ccc(S(=O)(=O)NCCCN2CCOCC2)cc1	none
Clc1cc(Br)ccc1OCCN1CCOCC1	none
C=C(C)CN(CC)C(=O)C1CCN(Cc2ccccn2)CC1	none
